# PubChem BioAssay
# Activity calls are given as the source filed them. Unless noted, how the calls were made is not given here.
# Key:
# [1] = anti-His antibody binders, primary screen, artefact control for SMM control protein annotation, biochemical, small-molecule microarray, 635 nm fluorescence (AID 1128); conditions: anti-His Alexa647 antibody binding, higher = more signal;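 further: score merges feature fluorescence with signal-to-noise for each printed compound spot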
# [2] = tested on: Human papillomavirus type 1a E7 protein (residues 1-88); experiment: HPV1a E7 small-molecule binders, primary screen, biochemical, small-molecule microarray, residues 1-88, 635 nm (AID 1129); conditions: small-molecule microarray binding, fluorescence 635 nm; higher = more signal
# [3] = molecular target: Focal adhesion kinase 1 (Homo sapiens) (UniProt Q05397); experiment: small-molecule microarray binders of FAK, primary screen, biochemical, 635/667 nm fluorescence, BSA, DTT (AID 1130); conditions: PTK2 binding, 635 nm fluorescence, higher = more signal;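 further: composite of spot emission at 667 nm and signal to noise over triplicate slides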
# Chain of Focal adhesion kinase 1 (Homo sapiens) (Q05397 whole entry, looked up): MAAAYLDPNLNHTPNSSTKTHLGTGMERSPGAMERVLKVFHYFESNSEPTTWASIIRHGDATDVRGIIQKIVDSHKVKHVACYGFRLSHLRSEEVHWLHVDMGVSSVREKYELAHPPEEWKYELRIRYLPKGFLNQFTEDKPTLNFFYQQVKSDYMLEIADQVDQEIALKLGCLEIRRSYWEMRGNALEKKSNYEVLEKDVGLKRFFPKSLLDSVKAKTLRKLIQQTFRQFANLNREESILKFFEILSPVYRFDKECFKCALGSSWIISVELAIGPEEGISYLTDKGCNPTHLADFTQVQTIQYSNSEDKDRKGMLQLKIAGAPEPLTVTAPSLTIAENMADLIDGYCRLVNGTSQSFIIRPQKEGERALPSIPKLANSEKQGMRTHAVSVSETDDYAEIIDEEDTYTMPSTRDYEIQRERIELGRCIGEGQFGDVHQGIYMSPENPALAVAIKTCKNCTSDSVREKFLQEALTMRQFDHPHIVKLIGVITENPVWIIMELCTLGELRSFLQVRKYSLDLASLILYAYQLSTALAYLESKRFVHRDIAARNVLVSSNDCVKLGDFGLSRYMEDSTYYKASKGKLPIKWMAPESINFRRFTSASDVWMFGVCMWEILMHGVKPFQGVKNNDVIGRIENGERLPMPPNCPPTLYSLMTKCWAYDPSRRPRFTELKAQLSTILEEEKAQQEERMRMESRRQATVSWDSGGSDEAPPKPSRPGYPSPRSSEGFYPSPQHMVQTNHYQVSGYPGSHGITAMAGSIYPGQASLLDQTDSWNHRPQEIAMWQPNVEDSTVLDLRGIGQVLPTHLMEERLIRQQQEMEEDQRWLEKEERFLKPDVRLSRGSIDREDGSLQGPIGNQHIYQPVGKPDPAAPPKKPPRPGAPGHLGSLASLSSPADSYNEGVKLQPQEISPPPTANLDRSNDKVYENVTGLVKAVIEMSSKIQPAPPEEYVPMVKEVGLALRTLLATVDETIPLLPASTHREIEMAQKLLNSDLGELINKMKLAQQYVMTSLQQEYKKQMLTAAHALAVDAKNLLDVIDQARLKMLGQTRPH
# [4] = tested on: Fibrinogen (Alexa647-labelled); experiment: fibrinogen binders on compound microarrays, profiling panel, artefact control for SMM control-protein annotation, biochemical, small-molecule microarray, 635/667 nm fluorescence (AID 1131); conditions: fibrinogen-A647 binding fluorescence, higher = more signal;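 further: z-score merges 667 nm fluorescence with per-spot signal-to-noise over triplicate slides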
# [5] = molecular target: Follistatin (Homo sapiens) (UniProt P19883); experiment: follistatin binders on small-molecule microarrays, primary screen, biochemical, small-molecule microarray, 635/667 nm fluorescence (AID 1132); conditions: FST binding, 635 nm fluorescence, higher = more signal
# Chain of Follistatin (Homo sapiens) (P19883 whole entry, looked up): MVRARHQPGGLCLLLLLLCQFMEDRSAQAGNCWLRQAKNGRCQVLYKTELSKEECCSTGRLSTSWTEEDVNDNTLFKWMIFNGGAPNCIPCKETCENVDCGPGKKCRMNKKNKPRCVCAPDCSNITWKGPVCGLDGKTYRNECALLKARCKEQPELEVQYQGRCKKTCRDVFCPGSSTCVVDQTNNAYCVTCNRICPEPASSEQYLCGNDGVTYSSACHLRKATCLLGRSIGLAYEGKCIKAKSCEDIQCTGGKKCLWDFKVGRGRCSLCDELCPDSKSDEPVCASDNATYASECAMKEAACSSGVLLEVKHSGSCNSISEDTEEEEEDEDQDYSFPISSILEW
# [6] = molecular target: Fibroblast growth factor 2 (Homo sapiens) (UniProt P09038); experiment: FGF2 binders on small-molecule microarrays, primary screen, biochemical, small-molecule microarray, 635/667 nm fluorescence (AID 1133); conditions: small-molecule microarray binding, FGF2, fluorescence 635/667; higher = more signal
# Chain of Fibroblast growth factor 2 (Homo sapiens) (P09038 whole entry, looked up): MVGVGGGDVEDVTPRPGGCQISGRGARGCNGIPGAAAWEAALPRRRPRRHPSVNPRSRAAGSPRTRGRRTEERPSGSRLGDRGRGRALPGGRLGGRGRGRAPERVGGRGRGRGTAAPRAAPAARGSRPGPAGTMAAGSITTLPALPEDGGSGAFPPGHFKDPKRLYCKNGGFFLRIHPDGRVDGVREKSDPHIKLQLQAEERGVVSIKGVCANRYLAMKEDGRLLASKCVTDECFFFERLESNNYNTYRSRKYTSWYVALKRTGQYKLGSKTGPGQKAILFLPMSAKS
# [7] = mitochondrial membrane potential change in A549 cells, profiling panel, cell-based, JC-1 fluorescence, basal, 24 h, 100 nL (AID 1138); conditions: higher = more signal;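 further: A549 lung adenocarcinoma cells under basal conditions with no added stimulus; test concentration not given here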
# [8] = tested on: Lefty1; experiment: Lefty1 binders on small-molecule microarrays, primary screen, biochemical, small-molecule microarray, 635/667 nm fluorescence (AID 1139); conditions: small-molecule microarray binding, fluorescence 635/667; higher = more signal
# [9] = tested on: wheat germ agglutinin (Triticum aestivum), Alexa647-labelled; experiment: wheat germ agglutinin binders on compound microarrays, profiling panel, artefact control for SMM control-protein annotation, biochemical, small-molecule microarray, 635/667 nm fluorescence (AID 1140); conditions: WGA-A647 binding, 635 nm fluorescence, higher = more signal;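 further: score merges 667 nm feature emission with signal to noise over triplicate slides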
# [10] = molecular target: Luciferin 4-monooxygenase (Photinus pyralis) (UniProt P08659); experiment: firefly luciferase enzyme inhibitors, primary screen, biochemical, luminescence, purified enzyme, 2006 set (AID 1141); conditions: SteadyGlo luminescence, 30 min, higher = more signal, called active from +8 up or from −8 down;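 further: cell-free assay with purified firefly luciferase at 100 ng per well in PBS; test concentration not given here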
# Chain of Luciferin 4-monooxygenase (Photinus pyralis) (P08659 whole entry, looked up): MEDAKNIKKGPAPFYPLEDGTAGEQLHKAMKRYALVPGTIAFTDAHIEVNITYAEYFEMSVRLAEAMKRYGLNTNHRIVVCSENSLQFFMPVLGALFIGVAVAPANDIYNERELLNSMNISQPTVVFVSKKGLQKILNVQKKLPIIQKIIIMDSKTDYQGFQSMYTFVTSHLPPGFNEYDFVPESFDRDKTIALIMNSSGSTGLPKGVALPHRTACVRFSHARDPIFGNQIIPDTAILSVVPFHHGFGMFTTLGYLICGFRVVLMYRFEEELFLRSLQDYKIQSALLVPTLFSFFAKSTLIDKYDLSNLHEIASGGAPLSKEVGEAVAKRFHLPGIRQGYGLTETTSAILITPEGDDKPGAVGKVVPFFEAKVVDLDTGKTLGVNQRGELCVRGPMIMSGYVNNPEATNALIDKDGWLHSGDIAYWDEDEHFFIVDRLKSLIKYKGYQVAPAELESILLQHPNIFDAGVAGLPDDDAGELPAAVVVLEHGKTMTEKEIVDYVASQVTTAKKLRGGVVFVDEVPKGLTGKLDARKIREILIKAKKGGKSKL
# [11] = tested on: Wnt5a (protein binding on small-molecule microarray); experiment: Wnt5a binders on small-molecule microarray, primary screen, biophysical, 635/667 nm fluorescence (AID 1142); conditions: 635 nm fluorescence, higher = more signal;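 further: fluorescence read at 667 nm with signal to noise per printed feature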
# [12] = cell viability in Huh7 cells, primary screen, cytotoxicity control for HCV replication inhibitor project, CellTiter-Glo luminescence, basal, 48 h (AID 1143); conditions: Huh7 HCV replicon, higher = more signal, called active from +8 up or from −8 down;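 further: Huh7 hepatoma cells carrying a hepatitis C replication reporter with no stimulus; test concentration not given here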
# [13] = P. aeruginosa biofilm formation inhibitors, primary screen, PAO1 strain, BacTiter-Glo luminescence, LB-PBS (AID 1144); conditions: 12 h, higher = more signal
# [14] = CREB reporter modulators without forskolin, primary screen, cell-based, PC12, CRE-LacZ reporter, unstimulated (AID 1145); conditions: no forskolin, luminescence, 4.5 h, higher = more signal, called active from +8 up or from −8 down
# [15] = CREB reporter modulators under forskolin, primary screen, cell-based, PC12, CRE-LacZ reporter, forskolin-stimulated (AID 1146); conditions: luminescence, 4.5 h, higher = more signal, called active from +8 up or from −8 down;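 further: PC12 cells with 6xCRE LacZ reporter stimulated by forskolin 10 µM; beta-galactosidase reporter signal reflecting CREB driven transcription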
# [16] = molecular target: Streptavidin (Streptomyces avidinii) (UniProt P22629); experiment: streptavidin binders on small-molecule microarray, primary screen, artefact control for SMM compound annotation, biophysical, 635/667 nm fluorescence (AID 1147); conditions: streptavidin binding, higher = more signal;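 further: signal reflects streptavidin binding to arrayed compounds as a control protein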
# Chain of Streptavidin (Streptomyces avidinii) (P22629 whole entry, looked up): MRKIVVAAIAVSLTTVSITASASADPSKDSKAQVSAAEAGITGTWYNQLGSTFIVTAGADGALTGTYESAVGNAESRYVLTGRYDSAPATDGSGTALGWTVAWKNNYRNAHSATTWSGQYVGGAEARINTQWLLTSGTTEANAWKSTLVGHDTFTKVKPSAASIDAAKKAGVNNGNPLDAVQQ
# [17] = small-molecule binders of probe aInhba, primary screen, biochemical, small-molecule microarray, 635/667 nm fluorescence (AID 1148); conditions: higher = more signal;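 further: score merges 667nm spot fluorescence with signal-to-noise for antibody binding to printed compounds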
# [18] = molecular target: Torsin-1A (Homo sapiens) (UniProt O14656); experiment: torsin A binders from cell lysate, primary screen, small-molecule microarray, wild-type, 635/667 nm (AID 1149); conditions: COS7 hTOR1A-WT lysate, 635 nm fluorescence, higher = more signal
# Chain of Torsin-1A (Homo sapiens) (O14656 whole entry, looked up): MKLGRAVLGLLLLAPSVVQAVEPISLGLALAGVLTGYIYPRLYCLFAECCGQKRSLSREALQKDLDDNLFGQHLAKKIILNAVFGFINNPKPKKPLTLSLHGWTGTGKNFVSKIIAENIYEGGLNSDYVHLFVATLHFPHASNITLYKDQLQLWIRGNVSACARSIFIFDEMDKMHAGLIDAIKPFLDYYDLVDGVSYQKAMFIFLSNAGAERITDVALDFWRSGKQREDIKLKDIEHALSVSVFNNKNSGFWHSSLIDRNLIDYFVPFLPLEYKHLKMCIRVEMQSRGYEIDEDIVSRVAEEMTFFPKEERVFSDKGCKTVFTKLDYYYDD
# [19] = molecular target: Torsin-1A (Homo sapiens) (UniProt O14656); experiment: small-molecule binders of mutant TOR1A in lysate, primary screen, cell lysate, small-molecule microarray, COS7 lysate, 635/667 nm fluorescence (AID 1150); conditions: COS7 hTOR1A mutant lysate, 635 nm fluorescence, higher = more signal;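 further: score pools 667 nm emission and signal to noise measuring lysate protein binding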
# [20] = tested on: Sonic hedgehog protein (Shh); experiment: small-molecule binders of Shh protein, primary screen, biochemical, small-molecule microarray, 635/667 nm fluorescence (AID 1151); conditions: small-molecule microarray binding, 635 nm fluorescence; higher = more signal;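 further: Shh protein binding to compounds spotted on small-molecule microarray slides; score combines spot fluorescence intensity with signal-to-noise across triplicate slides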
SMILES,composite z-score [1],composite z-score [2],composite z-score [3],composite z-score [4],composite z-score [5],composite z-score [6],z-score [7],composite z-score [8],composite z-score [9],z-score [10],composite z-score [11],z-score [12],z-score [13],z-score [14],z-score [15],composite z-score [16],composite z-score [17],composite z-score [18],composite z-score [19],composite z-score [20]
CC(C)C[C@@H]1NC(=O)[C@@H]2C[C@H](C(=O)NCCCCCCN)[C@H](c3cccc(OCCO)c3)N2C1=O,2.25,1.11,0.344,0.662,1.32,0.548,-0.645,1.51,1.1,0.459 (inactive),0.0254,-0.214 (inactive),-1.74 (inactive),-0.675 (inactive),0.348 (inactive),0.919,0.747,0.255,1.73,2
COC(=O)[C@@]1(Cc2ccc(OC)cc2)[C@H]2c3cc(C(=O)N4CCCC4)n(CCc4c[nH]c5ccc(OC)cc45)c3C[C@H]2CN1C(=O)c1ccccc1,1.99,1.18,0.894,0.755,1.22,-0.904,0.675,-0.162,1.29,1.3 (inactive),0.411,-3.16 (inactive),0.717 (inactive),0.201 (inactive),-0.715 (inactive),1.5,0.35,-0.0701,0.327,-0.565
Cc1ccc(F)cc1S(=O)(=O)N[C@@H]1CCN(Cc2ccc(Br)cc2)C1,-0.325,-0.464,-0.408,0.79,0.639,0.677,1.47,0.983,0.124,-0.457 (inactive),-0.144,-3.58 (inactive),0.767 (inactive),0.764 (inactive),-1.64 (inactive),0.165,-0.0986,0.476,0.495,1.29
COC(=O)[C@]1(CCS(=O)(=O)c2ccccc2)N=C(c2ccc(OCCCO)cc2)O[C@@H]1c1ccccc1N=[N+]=[N-],3.54,1.27,0.263,0.906,1.39,1.75,-0.447,0.387,1.09,-1.32 (inactive),1.21,-3.71 (inactive),-0.731 (inactive),2.42 (inactive),-0.889 (inactive),1.39,0.438,0.588,0.453,2.09
CCCCC=C[C@@H](NC(=O)OCc1ccccc1Cl)c1ccccc1,0.361,1.25,0.128,0.979,1.19,-0.172,-1.55,0.868,0.385,0.488 (inactive),1.45,-0.392 (inactive),-0.146 (inactive),0.394 (inactive),1.02 (inactive),0.484,0.592,-0.266,0.665,0.62
